In PubChem BioAssay (NCATS):
Inconclusive results are not listed. Where a call stands in place of a potency, no number is given. Activity calls are given as the source filed them. The call rests on the fitted dose curve.

Key:
[1] = Primary qHTS for Huh7 cytotoxicity: counterscreen for inhibitors of MERS-S pseudotyped particle cell entry (AID 1479147)
[2] = Primary qHTS for Vero E6 cytotoxicity: counterscreen for inhibitors of SARS-S pseudo-typed particle cell entry (AID 1479150)
[3] = Confirmatory qHTS for VERO E6 Cytotoxicity Assay: Counterscreen for SARS-CoV-2 CPE Assay (AID 1508605); further: series mostly up to about 20 µM; nearly all actives have a fitted effect of over 60% in size
[4] = Confirmatory qHTS for activators (rescue) of SARS-CoV-2 Cytopathic Effect (CPE) (AID 1508606); further: potency means the concentration at half of the fitted maximal effect; nearly all actives have a fitted effect of over 70% in size

SMILES | Potency [1] | Potency [2] | Potency [3] | Potency [4]
O=C(CCCN1CC=C(n2c(=O)[nH]c3ccccc32)CC1)c1ccc(F)cc1 | inactive | inactive | – | –
COC(=O)C1=C(C)NC(C)=C(C(=O)OCCN2CCN(C(c3ccccc3)c3ccccc3)CC2)C1c1cccc([N+](=O)[O-])c1 (centres undefined) | inactive | inactive | – | –
CN(C)CCOc1ccccc1Cc1ccccc1 | inactive | inactive | – | –
CC(=O)c1ccc2c(c1)N(CCCN1CCC(CCO)CC1)c1ccccc1S2 | inactive | inactive | inactive | 11.2 µM (active)
CN(C)CCOC1=Cc2ccccc2Sc2ccc(Cl)cc21 | inactive | inactive | – | –
CCCOC(C(=O)OC1CCN(C)CC1)(c1ccccc1)c1ccccc1 | inactive | inactive | inactive | –
O=C(Nc1ccc(Cl)cc1)Nc1ccc(Cl)c(C(F)(F)F)c1 | inactive | inactive | – | –
CN(C)CCCOc1nn(Cc2ccccc2)c2ccccc12 | inactive | inactive | – | –
